Source: PubChem BioAssay
Calls of active or inactive are those of the source.

Legend:
[1] = A549 cell viability effects, profiling panel, calcein-AM fluorescence, 48 h, basal (AID 1162); details: higher = more signal; also: test concentration not given here
[2] = adipocyte viability effects, profiling panel, cell-based, 3T3-L1 adipocytes, calcein-AM fluorescence, 48 h, basal (AID 1163); details: 3T3-L1 adipocytes viability, higher = more signal; also: test concentration not given here
[3] = HepG2 cell viability effects, profiling panel, calcein-AM fluorescence, 48 h, basal (AID 1164); details: higher = more signal; also: test concentration not given here
[4] = MM1S cell viability effects, profiling panel, calcein-AM fluorescence, 48 h, basal (AID 1165); details: higher = more signal;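 also: viability of MM1S multiple myeloma cells under basal unstimulated conditions; test concentration not given here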
[5] = basal RPMI8226 viability, no added stimulus, profiling panel, cell-based, calcein-AM fluorescence, 48 h, PK04 Diversity Set (AID 1166); details: RPMI8226 myeloma viability, higher = more signal;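 also: cells grown under basal conditions without added stimulus; test concentration not given here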
[6] = basal HepG2 mitochondrial membrane potential changes, profiling panel, cell-based, JC-1 fluorescence, 24 h, 100 nL compound (AID 1167); details: higher = more signal; also: test concentration not given here
[7] = basal 3T3-L1 adipocyte mitochondrial potential changes, profiling panel, cell-based, JC-1 fluorescence, 3T3-L1 adipocytes, 24 h, 100 nL compound (AID 1168); details: JC-1 mitochondrial fluorescence, higher = more signal, called active from +8 up or from −8 down; also: test concentration not given here
[8] = basal RPMI8226 mitochondrial membrane potential changes, profiling panel, cell-based, JC-1 fluorescence, 24 h, 100 nL compound (AID 1169); details: RPMI8226 myeloma, JC-1 mitochondrial potential fluorescence, higher = more signal; also: test concentration not given here
[9] = basal MM1S mitochondrial membrane potential changes, profiling panel, cell-based, JC-1 fluorescence, 24 h, 100 nL compound (AID 1170); details: higher = more signal; also: test concentration not given here
[10] = A549 lung cancer cell viability effects, profiling panel, resazurin fluorescence, 24 h, PK04 Diversity Set (AID 1171); details: higher = more signal, called active from +8 up or from −8 down; also: test concentration not given here
[11] = HepG2 liver cancer cell viability effects, profiling panel, resazurin fluorescence, 24 h, PK04 Diversity Set (AID 1172); details: higher = more signal; also: test concentration not given here
[12] = basal S. cerevisiae growth modulation, no modifier, primary screen, OD600, strain BY4716, 24 h, basal condition (AID 1173); details: OD600, 24 h, higher = more signal, called active from +8 up or from −8 down
[13] = MM1S myeloma cell viability, profiling panel, resazurin fluorescence, basal, 24 h, PK04 Diversity Set (AID 1174); details: higher = more signal, called active from +8 up or from −8 down;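 also: MM1S multiple myeloma cell line; test concentration not given here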
[14] = biological target: Dihydroorotate dehydrogenase (quinone), mitochondrial (Plasmodium falciparum (isolate 3D7)) (UniProt Q08210); experiment: PfDHODH enzyme inhibitors, primary screen, biochemical, C-terminal His tag, absorbance 600 nm (AID 1175); details: DCIP absorbance 600 nm, higher = more signal, called active from +8 up or from −8 down;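 also: recombinant parasite enzyme with a five histidine tag at its C terminus; test concentration not given here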
[15] = S. cerevisiae RM11-1a growth modifiers, primary screen, strain RM11-1a, OD600, basal, 24 h (AID 1177); details: OD600, 24 h, higher = more signal, called active from +8 up or from −8 down;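 also: cultures grown under basal conditions with no added stressor; test concentration not given here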
[16] = E. coli acrAB mutant growth effects, primary screen, E. coli filamentation inducers, strain DRC39, OD650, 24 h (AID 1178); details: higher = more signal, called active from +8 up or from −8 down;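 also: growth measured as culture turbidity by optical density at 650 nm; test concentration not given here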
[17] = E. coli acrAB mutant growth effects, primary screen, E. coli filamentation inducers, strain DRC39, OD650, 48 h (AID 1179);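 also: screen aims at cell division blockers that make cells filament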; details: E. coli DRC39 delta-acrAB growth, higher = more signal, called active from +8 up or from −8 down
[18] = RPMI8226 myeloma cell viability, profiling panel, resazurin fluorescence, basal, 24 h, PK04 Diversity Set (AID 1180); details: higher = more signal;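 also: RPMI8826 multiple myeloma cell line at 5000 cells per well; test concentration not given here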
[19] = biological target: E3 ubiquitin-protein ligase XIAP (Homo sapiens) (UniProt P98170); experiment: XIAP binders, primary screen, biophysical, small-molecule microarray, fluorescence 635 nm (AID 1181); details: small-molecule microarray binding, higher = more signal;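 also: score merges 667 nm emission and signal to noise over triplicate slides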
E3 ubiquitin-protein ligase XIAP (Homo sapiens), sequence (P98170 whole entry, looked up): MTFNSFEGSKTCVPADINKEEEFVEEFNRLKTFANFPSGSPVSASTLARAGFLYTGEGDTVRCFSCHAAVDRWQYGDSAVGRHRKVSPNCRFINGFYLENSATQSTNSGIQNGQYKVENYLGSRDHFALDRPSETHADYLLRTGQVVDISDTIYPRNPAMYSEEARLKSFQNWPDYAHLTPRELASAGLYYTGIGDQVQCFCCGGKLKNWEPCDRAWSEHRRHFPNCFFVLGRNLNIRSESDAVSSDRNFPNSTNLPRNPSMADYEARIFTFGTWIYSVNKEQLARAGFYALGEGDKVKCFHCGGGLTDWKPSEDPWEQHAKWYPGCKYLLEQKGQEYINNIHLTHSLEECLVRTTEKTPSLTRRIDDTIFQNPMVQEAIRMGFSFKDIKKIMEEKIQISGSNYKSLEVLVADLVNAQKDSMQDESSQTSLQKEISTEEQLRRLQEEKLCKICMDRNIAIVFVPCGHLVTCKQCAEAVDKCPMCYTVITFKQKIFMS

Dihydroorotate dehydrogenase (quinone), mitochondrial (Plasmodium falciparum (isolate 3D7)), sequence (Q08210 whole entry, looked up): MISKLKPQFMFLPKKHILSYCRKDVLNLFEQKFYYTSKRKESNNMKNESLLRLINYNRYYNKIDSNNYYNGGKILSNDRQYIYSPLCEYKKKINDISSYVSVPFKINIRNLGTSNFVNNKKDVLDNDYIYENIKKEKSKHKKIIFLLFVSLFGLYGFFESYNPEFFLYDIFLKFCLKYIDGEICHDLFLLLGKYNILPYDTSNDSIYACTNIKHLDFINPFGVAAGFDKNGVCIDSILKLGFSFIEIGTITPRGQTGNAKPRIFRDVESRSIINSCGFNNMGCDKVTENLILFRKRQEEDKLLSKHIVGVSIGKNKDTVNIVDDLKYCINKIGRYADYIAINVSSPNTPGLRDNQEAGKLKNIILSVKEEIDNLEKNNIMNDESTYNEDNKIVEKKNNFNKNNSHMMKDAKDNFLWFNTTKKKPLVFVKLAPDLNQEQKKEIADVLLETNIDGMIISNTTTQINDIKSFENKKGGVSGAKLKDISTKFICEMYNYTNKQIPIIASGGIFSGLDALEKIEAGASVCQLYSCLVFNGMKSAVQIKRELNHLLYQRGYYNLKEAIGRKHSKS

Compound	z-score [1]	z-score [2]	z-score [3]	z-score [4]	z-score [5]	z-score [6]	z-score [7]	z-score [8]	z-score [9]	z-score [10]	z-score [11]	z-score [12]	z-score [13]	composite z-score [14]	z-score [15]	z-score [16]	z-score [17]	z-score [18]	composite z-score [19]
COc1ccc([Si](C)(C)[C@H]2[C@H](CCO)O[C@@]3(C(=O)N(Cc4ccc(N5CCCCC5=O)cc4)c4ccccc43)[C@@H]2C)cc1	-0.124	0.705	-0.263	-2.59	-0.628	1.05	1.04 (inactive)	-0.48	-0.119	-2.32 (inactive)	-1.69	-1.07 (inactive)	-7.58 (inactive)	-5.37 (inactive)	2 (inactive)	2.18 (inactive)	-0.0822 (inactive)	-2.73	0.0223
CO[C@H]1COC(=O)[C@H](C)NC(=O)CC=C[C@@H](C)[C@H](NS(=O)(=O)c2ccc(C)cc2)COC(=O)CC=C[C@@H]1C	-0.199	1.76	-0.261	0.436	0.769	0.645	-0.236 (inactive)	-0.081	0.753	0.317 (inactive)	0.072	-1.57 (inactive)	1.19 (inactive)	-0.253 (inactive)	-0.724 (inactive)	0.127 (inactive)	-0.244 (inactive)	0.945	0.023
COc1ccc(CCNC(=O)[C@@]2(c3ccc([N+](=O)[O-])cc3)CC(=O)N(C(C)C)[C@@H]2c2ccc(CO)cc2)cc1	0.755	1.52	-0.627	0.701	0.159	-0.0592	-0.209 (inactive)	1.05	0.323	0.1 (inactive)	0.483	-1.12 (inactive)	1.56 (inactive)	-0.704 (inactive)	-1.28 (inactive)	0.793 (inactive)	0.479 (inactive)	1.19	-0.154
COC(=O)C[C@H]1O[C@]2(C(=O)N(C)c3ccccc32)[C@@H](C)[C@@H]1[Si](C)(C)c1ccc(OC)cc1	-0.437	2.54	-0.125	-0.128	-2.98	0.441	1.24 (inactive)	-0.636	1.05	-0.767 (inactive)	-0.0652	-4.08 (inactive)	0.504 (inactive)	0.939 (inactive)	-1.41 (inactive)	2.5 (inactive)	0.871 (inactive)	0.452	0.0942
CO[C@H]1O[C@H](CO)[C@@H](OC(=O)Nc2ccccc2)[C@H](OC(=O)Nc2ccc3c(c2)OCO3)[C@@H]1OC(=O)Nc1ccc2c(c1)OCO2	0.307	0.85	0.17	-1.51	-0.735	-0.493	2.84 (inactive)	0.105	0.327	-0.429 (inactive)	-0.667	-0.0273 (inactive)	0.238 (inactive)	-0.167 (inactive)	1.21 (inactive)	1.84 (inactive)	0.228 (inactive)	-0.365	0.136
CCN1C(C)=C(C(=O)OC)[C@@H](c2ccccc2)N2C(=O)[C@](O)(C(=O)OC)[C@@H](c3ccccc3)C(C(C)=O)=C12	0.158	2.15	-0.473	0.244	-0.918	1.35	0.982 (inactive)	0.195	-0.14	-0.468 (inactive)	-0.267	-2.6 (inactive)	1.43 (inactive)	-5.15 (inactive)	-1.84 (inactive)	-0.891 (inactive)	-2 (inactive)	0.554	-0.0167
COc1cc(CO)cc(I)c1O[C@H]1C=C(C(=O)NCCO)C[C@@H](NCCc2c[nH]c3ccccc23)[C@@H]1O	1.74	-0.335	0.0706	-0.68	-0.391	-1.01	1.01 (inactive)	0.166	-0.389	0.279 (inactive)	0.507	-8.04 (active)	0.221 (inactive)	1.23 (inactive)	0.216 (inactive)	2.21 (inactive)	-0.41 (inactive)	0.848	-0.242
CCCCCCc1nc(C2CC2)c(C)c2c1[Si](C(C)C)(C(C)C)OC2	0.632	2.88	-0.693	-0.155	-0.499	0.366	1.56 (inactive)	0.296	0.419	-0.207 (inactive)	0.252	-0.875 (inactive)	1.47 (inactive)	-3.54 (inactive)	-2.89 (inactive)	1.6 (inactive)	0.878 (inactive)	0.232	0.109
C=CCNC(=O)[C@H]1[C@@H]2C(=O)O[C@@H](c3ccccc3)[C@@H](c3ccccc3)N2[C@@H](c2ccccc2OCCO)[C@]12C(=O)N(C(=O)OCCOC)c1ccc(C#CCC(C(=O)OC)C(=O)OC)cc12	0.208	2.2	0.128	-2.95	-3.66	0.348	1.54 (inactive)	-1.02	-1.35	-0.131 (inactive)	-0.234	1.06 (inactive)	1.25 (inactive)	0.229 (inactive)	1.72 (inactive)	1.11 (inactive)	0.761 (inactive)	-0.54	0.182
C[N+](C)(C)CCCCNC(=O)[C@@H]1C[C@@H]2C(=O)N3CCC[C@H]3C(=O)N2[C@@H]1c1cccc(OCCO)c1	0.668	1.05	-0.954	-0.732	-0.179	0.428	0.971 (inactive)	0.252	0.791	-0.141 (inactive)	0.0931	0.0521 (inactive)	0.982 (inactive)	-31.2 (active)	-1.27 (inactive)	0.497 (inactive)	0.0567 (inactive)	0.947	-0.0619
CO[C@H]1O[C@H](CO)[C@@H](OC(=O)CCc2ccccc2)[C@@H]2OC(=O)[C@H](Cc3cccc(Br)c3)C/C=C/C[C@@H](Cc3cccc(Br)c3)C(=O)O[C@@H]12	1.28	1.22	2.26	1.15	1.6	1.01	1.6 (inactive)	-0.359	1.18	0.844 (inactive)	1.13	-3.87 (inactive)	1.5 (inactive)	-0.578 (inactive)	-4.01 (inactive)	1.41 (inactive)	1.14 (inactive)	1.45	0.0356
CO[C@H]1COC(=O)CC=C[C@@H](C)COC(=O)[C@@H](C)NC(=O)CC=C[C@@H]1C	0.43	0.688	1.37	0.344	0.615	1.24	1.87 (inactive)	-0.258	1.52	0.372 (inactive)	0.931	-2.02 (inactive)	1.13 (inactive)	-0.0214 (inactive)	-4.97 (inactive)	0.236 (inactive)	-1.28 (inactive)	0.181	-0.216
C[C@@H]1C=CCC(=O)OC[C@H]2O[C@@H](C=C[C@@H]2O)[C@H](C)C=CCC(=O)OC[C@H]2O[C@H]1C=C[C@@H]2O	-0.883	1.15	0.158	0.631	-1.99	0.885	0.902 (inactive)	-0.744	0.92	-0.573 (inactive)	-0.269	-2.13 (inactive)	0.689 (inactive)	-3.68 (inactive)	-2.89 (inactive)	0.552 (inactive)	-1.41 (inactive)	0.807	-0.039
COc1cccc([C@@H]2[C@@H](C)CC[C@H]3C(=O)N(C)[C@@H](C(C)C)C(=O)N23)c1	0.908	0.323	0.445	0.344	1.44	0.0824	0.517 (inactive)	-0.338	0.64	0.65 (inactive)	0.989	-1.32 (inactive)	0.708 (inactive)	0.295 (inactive)	0.192 (inactive)	0.847 (inactive)	0.836 (inactive)	1.67	0.258
CO[C@@H]1COC(=O)[C@H](C)NC(=O)CC=C[C@@H](C)[C@H](OC)COC(=O)[C@H](C)NC(=O)CC=C[C@H]1C	1.2	-0.0006	1.01	0.419	0.973	0.51	1.44 (inactive)	-1.04	1.95	0.787 (inactive)	0.542	-0.786 (inactive)	0.102 (inactive)	0.32 (inactive)	-0.161 (inactive)	0.884 (inactive)	0.552 (inactive)	-0.171	-0.142
O=C1c2ccccc2[C@](Cc2ccccc2I)(C(=O)NCc2ccccc2)[C@H](c2ccc(CO)cc2)N1Cc1ccccc1C(F)(F)F	0.582	1.06	0.185	-0.698	0.0474	1.11	0.789 (inactive)	0.467	0.463	0.584 (inactive)	0.716	-0.712 (inactive)	1.32 (inactive)	0.309 (inactive)	0.758 (inactive)	0.0438 (inactive)	0.0442 (inactive)	1.21	-0.17
CO[C@H]1COC(=O)CC=C[C@H](C)[C@@H](OC)COC(=O)[C@H](Cc2ccccc2)NC(=O)CC=C[C@@H]1C	0.0767	1.57	0.219	0.196	0.988	0.566	0.746 (inactive)	-0.0213	1.14	0.345 (inactive)	1.26	-0.562 (inactive)	1 (inactive)	1.09 (inactive)	0.33 (inactive)	0.424 (inactive)	-1.39 (inactive)	0.452	-0.031
COCC(=C=CC[C@H](O)c1ccc(OCCO)cc1)C[C@H](O)c1ccccn1	0.905	-0.518	0.0126	0.682	0.237	1.79	1.09 (inactive)	-0.145	-0.116	1.02 (inactive)	0.959	-0.413 (inactive)	1.33 (inactive)	-0.86 (inactive)	0.275 (inactive)	1.74 (inactive)	1.21 (inactive)	0.827	-0.02
